Laboratory results reported in PMC12136788.
In all, about 5,800 sequences were measured (“enrichment r”: median about 0.68, highest 2% from about 11 on). These entries were drawn from the full list.

T1: UNK ZnF1-6 (called full-length) (human, UniProt Q9C0B0 30-357)
T1 sequence: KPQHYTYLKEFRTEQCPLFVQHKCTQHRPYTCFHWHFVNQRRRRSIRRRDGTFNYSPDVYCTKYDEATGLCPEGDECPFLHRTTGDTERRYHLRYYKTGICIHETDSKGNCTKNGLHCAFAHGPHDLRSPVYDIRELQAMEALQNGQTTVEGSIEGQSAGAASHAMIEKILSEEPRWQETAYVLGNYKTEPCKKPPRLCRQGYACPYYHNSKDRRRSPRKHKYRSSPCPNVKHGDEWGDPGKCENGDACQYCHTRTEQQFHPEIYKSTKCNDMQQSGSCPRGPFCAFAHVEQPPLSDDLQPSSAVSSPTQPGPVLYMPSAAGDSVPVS

B1: chr5:173316791:173316892:-|3pUTR|ENSG00000113739|msi1|FALSE|unique (ssRNA)
RNA: GGGAGUUCUACAGUCCGACGAUCGGAAACCUUAUACCCAGAGGAAAAUACACACCUGGGGAGUACAUUUGACAAAUUUCCCUUAGGAUUUCGUUAUCUCACCUUGACCCUCAGCCAAGAUUGGUAAAGCUGCGUCCUGGCGAUCAACAGAGGAUUGAGCAUCA
B2: ENSG00000064393:stop:overlap|stop_codon|ENSG00000064393|stop_codon|NA|stop_codon (ssRNA)
RNA: GGGAGUUCUACAGUCCGACGAUCUCUCCCUGGAGAGUGGUUUUCCUGCUUUUCUGCUGCUAGAAAUGUUGCUGUAUGGGAGCUAGUACAAUAGAAAGUGCCCAGUGACUGCAGGCGACCCUUACCGAGGAUUUUAUUCAAGUACAACAGAGGAUUGAGCAUCA
B3: ENSG00000198589:be:win_4201|CDS|ENSG00000198589|bound_else_gene|NA|bound_elsewhere_windowed (ssRNA)
RNA: GGGAGUUCUACAGUCCGACGAUCGAAGCCUCUGUGACAUUUUUGCAGAGGCUAAUUAGCCUUGUGGAUGUGCUUAUAUUUGCAAGUUCUCUUGGCUUUACUGAAAUUGAAGCUGAAAAAAGUAUGUCAUCUGGAGGAAUUUUGCAACAGAGGAUUGAGCAUCA
B4: chr9:37126384:37126485:+|CDS|ENSG00000147905|unk|total|mutant (ssRNA)
RNA: GGGAGUUCUACAGUCCGACGAUCUAUCGAGAUGAGUCAUCCCGUGAACUGAGUGUUGACCGUGAGGUGGAAUUUCAACUCUACCGCCAAAUUCAUUAUGCCCAAGAUCUUGAUGAUGUCAUCAGGGAGGAAGAGCAUGAAGAACAACAGAGGAUUGAGCAUCA
B5: chr15:52550718:52550819:-|3pUTR|ENSG00000128989|msi1|total|mutant (ssRNA)
RNA: GGGAGUUCUACAGUCCGACGAUCUUUAUAUAAACUUUUUAAAUGCCGAAACUUUUUACUUCCACACUCAGUUUUGGAGACCCCCGAAUAAAAGGCUUCAAUACUCUGCAUUCCAUGCCCUCUGCCACCUGCUUUUUUUUCCCCCAACAGAGGAUUGAGCAUCA
B6: ENSG00000066084:stop:overlap|stop_codon|ENSG00000066084|stop_codon|NA|stop_codon (ssRNA)
RNA: GGGAGUUCUACAGUCCGACGAUCACUGGCAGCCACACAUCUCACCUGCUGGGACAGAACCGGCAUACAUUGAGGGGAAACAAUAGUAAAUGUCUUAGACUUUAAGAAGGAUGCUGGGCUGUGGCACGGCAUGUUUGCGAAUGUCAACAGAGGAUUGAGCAUCA
B7: chrX:150470157:150470258:+|CDS|ENSG00000013619|unk|FALSE|unique (ssRNA)
RNA: GGGAGUUCUACAGUCCGACGAUCUCCAAAUGAGCUAGAUCUUGAGAAGAUACUGGGGACGAAGCCAGAAGAGCCACUGGUUUUAGAUCAUCCCCAGGCAACCCUAAGCACAACUCCCAAGCCUUCGGUUCAGAUGUCACACUUCAACAGAGGAUUGAGCAUCA
B8: chr8:102207567:102207681:-|3pUTR|ENSG00000048392|unk|total|mutant (ssRNA)
RNA: GGGAGUUCUACAGUCCGACGAUCUAUUAAUUGCAAUGAUGUUGUAAUAAAAUACUCUCAUUUCCUUAAAAUAAUUGUGAUUCCCGGUCCCCGGAUCCCGAAUCCGAUCUUUGUAUUUUUAAUGCUCCGGGGAAGAAUAUAAGUCAACAGAGGAUUGAGCAUCA
B9: ENSG00000142634:stop:overlap|stop_codon|ENSG00000142634|stop_codon|NA|stop_codon (ssRNA)
RNA: GGGAGUUCUACAGUCCGACGAUCAGGCGGAGGAGAUGAAGCAGCGGAAAGCGGCCUUCAAGGAGCUGCAGUCCACCUUUAAGUAGCGGGGGCUGCAGCCGACCGCCCUGCUCCGGCCCCAGUGUGGUGGGCGAGGGUGGCGCACAACAGAGGAUUGAGCAUCA
B10: ENSG00000100154:stop:overlap|stop_codon|ENSG00000100154|stop_codon|NA|stop_codon (ssRNA)
RNA: GGGAGUUCUACAGUCCGACGAUCAGCCAGUGAAGGCAGGUGACACUUACCUCCACCAGGUGAUGCAGGCUGUGGUGAUAAACUAGAGUGUGAAGAGCUCAGAGUGCAGCCUCUGGCCUUGCCACUCACAAGCUGUAGGACACUCAACAGAGGAUUGAGCAUCA
B11: chr18:33333173:33333394:-|CDS|ENSG00000166960|control|control|control (ssRNA)
RNA: GGGAGUUCUACAGUCCGACGAUCACAUUUUGAAAAACAAAAGACAGAGUUAGAAGAAGCAAAUGCAAAGAUUCAAGCAGACAUAGACUACAUGAAUGAACAUGGCCCUCUACUGGACUCUAAGCAGAAUCAGGAACUUCAAGACAACAGAGGAUUGAGCAUCA
B12: chr3:142163631:142163732:-|3pUTR|ENSG00000175066|unk|total|mutant (ssRNA)
RNA: GGGAGUUCUACAGUCCGACGAUCCCCAAAGUGCUGGGAUUGCAGCCGUGAACCACUGCACCCAGCCAAUGGGUGUAAUUUCACCGGAAAUAAUUCUUUUUGUCAGAAUGUACUGAAUUGUAAUAUUAAUACCUGAAAAUUUGUCAACAGAGGAUUGAGCAUCA
B13: ENSG00000101596:stop:overlap|stop_codon|ENSG00000101596|stop_codon|NA|stop_codon (ssRNA)
RNA: GGGAGUUCUACAGUCCGACGAUCUUAGUUGUAAUAAAAUAAAAGAUAAUGACAAAGAAGAUGGCUGCUUCUAUUUCAGGUUAUAGUUGAAGUCCUGCCUAAUCAACCUGUGAAGUUAGUACCUAAAAUUAAACCACCUACACCCAACAGAGGAUUGAGCAUCA
B14: chr20:18487131:18487232:-|3pUTR|ENSG00000089050|msi1|FALSE|unique (ssRNA)
RNA: GGGAGUUCUACAGUCCGACGAUCAAAUAUAGUAACCAGUAACCACAGCUAGCUGUAAAAUUGAAAAUUCAGUUCAGUCAAACUAGCCAUAUUUCAAGUGCUCAACAGCCACUGGUGGCUAUUGGUUACCUUACUGACCAGCCACAACAGAGGAUUGAGCAUCA
B15: chr9:34635388:34635489:-|3pUTR|ENSG00000147955|msi1|total|mutant (ssRNA)
RNA: GGGAGUUCUACAGUCCGACGAUCGGGAUAUCCAUGCUUAUGUAUCCAAACACAGAGACCCAUGGGAACAAAUGAGACACAUACCGAUACUGAGACCUGUGUGUACAGCCGGACCAUGCACUCACACCCAUCUGGAGAGGGAGCCAACAGAGGAUUGAGCAUCA
B16: chr1:16124655:16124788:-|3pUTR|ENSG00000142627|msi1|total|mutant (ssRNA)
RNA: GGGAGUUCUACAGUCCGACGAUCAGACUGUGAACUUGACUGGGUGAGACCCAAAGCGGUCCCUGUCCCUCCCGUGCCUUCUUCCGACCCUCGGGCCCCAUCCUCAUCCCUGACUGGCCAAACCCUUGCUUUCCUGGGCCUUUGCAACAGAGGAUUGAGCAUCA
B17: ENSG00000070961:be:win_2401|CDS|ENSG00000070961|bound_else_gene|NA|bound_elsewhere_windowed (ssRNA)
RNA: GGGAGUUCUACAGUCCGACGAUCGAUGGCCCAGCACUAAAGAAAGCAGAUGUUGGAUUUGCAAUGGGUAUUGCUGGAACUGAUGUAGCUAAAGAAGCAUCCGAUAUUAUUCUCACAGAUGACAACUUUACAAGCAUUGUUAAACAACAGAGGAUUGAGCAUCA
B18: chr1:6592219:6592320:-|3pUTR|ENSG00000162413|unk|total|mutant (ssRNA)
RNA: GGGAGUUCUACAGUCCGACGAUCCCCAAAGCCGCCUUGGCUUGAGUUUUUGUCCUUGCCUCCUUUUCCGAGAAGAGGGCAUUCCGACUGCAUUUUCCUGGUUAAAGAAGGUUAAAGCAAAUGUUUAUUGCCUUUUCCCGUGAACAACAGAGGAUUGAGCAUCA
B19: ENSG00000168297:stop:overlap|stop_codon|ENSG00000168297|stop_codon|NA|stop_codon (ssRNA)
RNA: GGGAGUUCUACAGUCCGACGAUCCUGGGGCCAGCUCACCUCUCACGUCCCCGUCAUCGCCAACUCCACCCUCUACAUCAGGUUAGUGAUGGAGUAAAGUGACAUGCCACCUUCCUGUCCGCCAACAGGAGGAGCGGGCUGUGCCAACAGAGGAUUGAGCAUCA
B20: chr22:40826605:40826706:-|CDS|ENSG00000100380|unk|total|mutant (ssRNA)
RNA: GGGAGUUCUACAGUCCGACGAUCCACCAAAUUACAGGUCUAAAUAAGAGAUGGAAUUCCGGAUAAUAAACUUACUGACCCAGCCGGACACUUUUUAAAUACUAAUGAACCCUUUCUUUUCAGGAUCCAGAAGUUAUGGUGGCUCAACAGAGGAUUGAGCAUCA
B21: ENSG00000143373:stop:overlap|stop_codon|ENSG00000143373|stop_codon|NA|stop_codon (ssRNA)
RNA: GGGAGUUCUACAGUCCGACGAUCACUUCCGCACGCAUGGCAUGGCGUUCAUCAGGGCUCGGCAGGGGGCUGUUGGGGACAACUAGUCUCCAAGGCCUGGGACUGACCAGCCCCUUCCUCUUGGAGCCUGGUUUUCCCUACUGCCAACAGAGGAUUGAGCAUCA
B22: ENSG00000136451:be:win_2201|3pUTR|ENSG00000136451|bound_else_gene|NA|bound_elsewhere_windowed (ssRNA)
RNA: GGGAGUUCUACAGUCCGACGAUCAUUGUGACCUGAUAUUUGGAGAUGUAAAUAUUGCUCAGCAUAUUAAUCCCGAUGGAAUAUAGCAUUGUAGUUGACUUUUUAAAAAAAAAAAAAAUUUAAAAAAAAUCUACAAAUUGUGUUCAACAGAGGAUUGAGCAUCA

biological target: T1, UNK ZnF1-6 (called full-length); assay: nsRBNS (natural sequence RNA bind-n-seq); RBNS binding buffer (assumed for nsRBNS): 25 mM Tris pH 7.5, 150 mM KCl, 3 mM MgCl2, 0.01% Triton X-100, 500 ug/ml BSA, 20 U/ml SUPERase-In, 4 C; UNK is unkempt and MSI1 is Musashi-1; names of the RNAs are library labels; protein concentration not given here; high values mean tight binding

Binder | binding signal
B1 | 0.601 enrichment R
B2 | 0.569 enrichment R
B3 | 0.355 enrichment R
B4 | 0.413 enrichment R
B5 | 1.03 enrichment R
B6 | 1.59 enrichment R
B7 | 0.539 enrichment R
B8 | 0.334 enrichment R
B9 | 1.43 enrichment R
B10 | 0.552 enrichment R
B11 | 0.467 enrichment R
B12 | 0.381 enrichment R
B13 | 1.46 enrichment R
B14 | 0.375 enrichment R
B15 | 0.886 enrichment R
B16 | 1.06 enrichment R
B17 | 0.531 enrichment R
B18 | 0.414 enrichment R
B19 | 1.05 enrichment R
B20 | 0.405 enrichment R
B21 | 0.569 enrichment R
B22 | 0.637 enrichment R
